# Values joined by “and” are separate entries in the source; they are usually repeats but may differ in a detail not shown here. Equal entries are not always repeated. Inconclusive results are not listed. Values without a mark were called inactive. Active and inactive are the calls of the source. Calls come from the whole dose curve; as a rule, active = well fitted curve in the direction sought with a large enough effect; inconclusive = small, poorly fitted or top-dose-only effect, or another doubt; inactive = no such curve, though single readings can be large; an effect the other way counts as inactive or inconclusive.
# Columns and labels:
# [1] = Viability qHTS for spleen associated tyrosine kinase inhibitor (SYKi) naive MV4-11 cells (AID 1963823); note: nearly all actives have a fitted effect of over 40% in size
# In short: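 Cells: MV4-11, SYK inhibitor naive, 500 per well. Treatment: library compounds, 72 hr, 37 C, 5% CO2. Read-out: CellTiter-Glo luminescence after 10 min RT.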
# [2] = Viability qHTS for spleen associated tyrosine kinase inhibitor (SYKi) drug resistant MV4-11 cells (AID 1963824); note: nearly all actives have a fitted effect of over 35% in size
# In short: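 SYK-inhibitor-resistant MV4-11 AML cells were seeded at 500 per well onto compound and cultured 72 hours (37 °C, 5% CO2). CellTiter-Glo was then added, and after 10 min at room temperature, luminescence gave viability.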
# [3] = Quantitative highthroughput screen to assess conditional lethalithy of NOMO1 cells grown in RPMI1640 with untreated serum (RPMI+s) (AID 1963876); note: nearly all actives have a fitted effect of over 35% in size;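 for Viability: 100% = DMSO wells and 0% = empty wells without cells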
# In short: (§1)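 Each medium arm—HPLM with 10% dialyzed FBS, or RPMI1640 with 5 mM glucose and 10% untreated or dialyzed FBS—was screened against an 11-point, 3-fold compound titration for 48 h at 37 °C, with CellTiter-Glo luminescence as endpoint.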
# [4] = Quantitative highthroughput screen to assess conditional lethalithy of NOMO1 cells grown in Human Plasma-Like Medium with dialyzed fetal bovine serum (HPLM+ds) (AID 1963878); note: nearly all actives have a fitted effect of over 35% in size;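 for Viability: 100% = DMSO wells and 0% = empty wells on each plate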
# In short: as §1
# [5] = Quantitative highthroughput screen to assess conditional lethalithy of P12 Ichikawa cells grown in Human Plasma-Like Medium with dialyzed fetal bovine serum (HPLM+ds) (AID 1963879); settings: Potency: viability; note: nearly all actives have a fitted effect of over 35% in size; for Viability: series mostly up to about 46 µM
# In short: as §1
# [6] = Quantitative highthroughput screen to assess conditional lethalithy of P12 Ichikawa cells grown in RPMI1640 with dialyzed fetal bovine serum (RPMI+ds) (AID 1963880); settings: Potency: P12-Ichikawa viability; note: nearly all actives have a fitted effect of over 35% in size;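 for Viability: 100% = DMSO wells and 0% = empty wells on each plate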
# In short: as §1
# [7] = Quantitative highthroughput screen to assess conditional lethalithy of P12 Ichikawa cells grown in RPMI1640 with untreated serum (RPMI+s) (AID 1963881); settings: Potency: viability; note: nearly all actives have a fitted effect of over 35% in size;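 for Viability: series mostly up to about 46 µM; 100% = DMSO wells and 0% = empty wells without cells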
# In short: as §1
# [8] = Quantitative highthroughput screen to assess conditional lethalithy of SEM cells grown in RPMI1640 with unreated serum (RPMI+s) (AID 1963883); note: nearly all actives have a fitted effect of over 35% in size;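 for Viability: 100% = DMSO wells and 0% = empty wells without cells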
# In short: as §1
# [9] = Quantitative highthroughput screen to assess conditional lethalithy of SEM cells grown in RPMI1640 with dialyzed fetal bovine serum (RPMI+ds) (AID 1963884); note: nearly all actives have a fitted effect of over 35% in size;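 for Viability: series mostly up to about 46 µM; 100% = DMSO control wells and 0% = empty wells without cells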
# In short: as §1
# [10] = Cellular viability qHTS for adrenocortical cancer (ACC) cell line SW-13 (AID 1963989); settings: SW-13 ACC cells viability, CellTiter-Glo, 48 h; activity (max response): stronger effect = lower value; note: nearly all actives have a fitted effect of over 65% in size;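 for activity (max response): cells grown in serum-free medium with ITS supplement; % is set by controls: 0 for no effect and ±100 for the full control effect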
# In short: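 Here, serum-free SW-13 cultures were dosed up to 46 uM. Following 48 h, ATP-dependent luminescence (CellTiter-Glo) reported viable cells, and logistic modeling produced IC50 values.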
# [11] = Quantitative highthroughput screen to assess conditional lethalithy of SEM cells grown in Human Plasma-Like Medium with dialyzed fetal bovine serum (HPLM+ds) (AID 1963882); note: nearly all actives have a fitted effect of over 35% in size; for Viability: series mostly up to about 46 µM
# In short: as §1
# [12] = Cellular viability qHTS for adrenocortical cancer (ACC) cell line NCI-H295R (AID 1963990); note: nearly all actives have a fitted effect of over 60% in size
# In short: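 Viability of NCI-H295R after 48 h of treatment (final up to 46 uM) measured through cellular ATP luminescence.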
# Potency is the fitted concentration of half-maximal effect.
Compound,Potency [1],Potency [2],Potency [3],Potency [4],Potency [5],Potency [6],Potency [7],Potency [8],Potency [9],activity (max response) [10] [%],Potency [11],Potency [10],Potency [12]
C[C@@]1(c2cc(-c3cncnc3)c(F)cc2F)CCSC(N)=N1,inactive,23.5 µM (active),1.66 µM (active),3.72 µM (active),10.5 µM (active),16.6 µM (active),11.8 µM (active),7.43 µM (active),16.6 µM (active),-2.1,,,
CN(C)C1CCN(C(=O)c2ccc(NC(=O)Nc3nc(N4CCOCC4)nc(N4CCOCC4)n3)cc2)CC1,25.2 nM (active) and 37.2 nM (active),35.5 nM (active) and 59 nM (active),0.662 µM (active),0.0235 µM (active),,,,0.166 µM (active),0.296 µM (active),,74.3 nM (active),316 nM (active),
CC(C)c1cc(C(C)C)c(CC(=O)NS(=O)(=O)Oc2c(C(C)C)cccc2C(C)C)c(C(C)C)c1,11.6 µM (active),4.68 µM (active),inactive,inactive,inactive,inactive,inactive,inactive,,-25.2,inactive,,
CC1(CN2CCC(n3c(=O)[nH]c4ccccc43)CC2)OCc2ccccc2-n2cccc21 (configuration not stated),16.6 µM (active),21.1 µM (active) and 10.3 µM (active) and 14.8 µM (active),inactive,inactive,inactive,inactive,inactive,inactive,inactive,,,20.6 µM (active) and 25.1 µM (active),23.1 µM (active)
NC(CO)(CO)CCc1ccc(Sc2cccc(OCc3ccccc3)c2)cc1Cl,7.42 µM (active),3.72 µM (active),13.2 µM (active),7.43 µM (active),7.43 µM (active),14.8 µM (active),10.5 µM (active),,,,,,3.98 µM (active)
